HttQ103 aggreg = inhibitors of mutant huntingtin aggregate formation in PC12 cells; PC12 HttQ103-GFP aggregates, Acumen cytometry, 40 h; Potency, µM (top dose mostly 46.1 µM), usual class: inhibitors; 220,000 tested, 1.1% active; further: nearly all actives have a fitted effect of over 60% in size
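Read-out: GFP aggregate count by laser scanning cytometer (488 nm excitation, 500-530 nm emission, 1–25 µm objects >6 SD above background). Cells: PC12, inducible HTTex1-Q103-GFP, 100 nM tebufenozide; compounds titrated.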
ALDH1A1 inh = ALDH1A1 (human) enzyme inhibition; P00352; Purified ALDH1A1, NADH fluorescence, propionaldehyde substrate; Potency, µM (doses to about 75.3 µM), actives largely listed as inhibitors; 220,000 tested, 7.3% active; AID 1030; active means well fitted inhibition curve with a large enough effect, not every such curve was filed as active; inconclusive means small, poorly fitted or top-dose-only effect, or another doubt; inactive means no such curve, though single readings can be large or run the other way
Target sequence (P00352 whole entry, looked up): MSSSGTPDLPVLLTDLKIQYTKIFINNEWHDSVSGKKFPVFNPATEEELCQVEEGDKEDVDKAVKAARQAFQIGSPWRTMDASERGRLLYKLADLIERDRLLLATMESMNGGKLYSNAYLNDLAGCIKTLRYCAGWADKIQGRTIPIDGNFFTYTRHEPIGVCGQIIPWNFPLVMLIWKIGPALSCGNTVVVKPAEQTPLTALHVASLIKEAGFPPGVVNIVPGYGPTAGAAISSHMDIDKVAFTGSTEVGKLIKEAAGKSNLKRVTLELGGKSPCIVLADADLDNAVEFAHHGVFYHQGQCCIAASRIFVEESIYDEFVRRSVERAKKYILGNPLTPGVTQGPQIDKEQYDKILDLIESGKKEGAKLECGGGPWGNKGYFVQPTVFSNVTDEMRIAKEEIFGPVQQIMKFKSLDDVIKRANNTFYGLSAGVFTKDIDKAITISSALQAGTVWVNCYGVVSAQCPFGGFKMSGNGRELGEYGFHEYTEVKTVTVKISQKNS
GoLoco inh red = blocks human Gai1 binding to RGS12 GoLoco peptide, red readout; P63096; Gai1:RGS12 GoLoco peptide FP, rhodamine, 10 min; Potency, µM (doses to about 61.6 µM), hits mostly inhibitors; 230,000 tested, 0.44% active; AID 880; active means well fitted inhibition curve with a large enough effect, not every such curve was filed as active; inactive means no such curve, though single readings can be large or run the other way; further: nearly all actives have a fitted effect of over 30% in size
HTT ATP protect = cytoprotection in Huntington HTT-Q103 PC12 cell model | PC12 HTT-Q103 induced, cytoprotection, ATP luminescence, 40 h | Potency, µM (doses to about 56.4 µM), hits mostly activators | 230,000 tested, 0.14% active | AID 1471; further: nearly all actives have a fitted effect of over 45% in size
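Rat PC12, Q103 Htt exon1-GFP fusion, ecdysone promoter; tebufenozide inducer 100 nM final; compound titration; qHTS, 1500 cells/well; ATPlite luminescent read.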
HPGD block = HPGD (human) dehydrogenase inhibition; P15428; Potency, µM, actives largely listed as inhibitors; purified HPGD, NADH fluorescence kinetic, PGE2 substrate; 150,000 tested, 4.3% active; active means well fitted inhibition curve with a large enough effect, not every such curve was filed as active; inconclusive means small, poorly fitted or top-dose-only effect, or another doubt; inactive means no such curve, though single readings can be large or run the other way
Target sequence (P15428 whole entry, looked up): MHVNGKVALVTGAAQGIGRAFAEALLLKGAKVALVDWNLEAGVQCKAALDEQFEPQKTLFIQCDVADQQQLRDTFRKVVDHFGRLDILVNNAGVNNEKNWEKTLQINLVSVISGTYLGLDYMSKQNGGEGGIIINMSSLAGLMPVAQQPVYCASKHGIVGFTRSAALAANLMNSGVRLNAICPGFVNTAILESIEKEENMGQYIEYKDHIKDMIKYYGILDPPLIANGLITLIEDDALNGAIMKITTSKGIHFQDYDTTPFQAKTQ
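NADH formation kinetics: reaction with 30 uM PGE2 and 1 mM NAD+ (final), 20 nM enzyme, Tris-HCl pH 8 with Tween 20, after 15 min compound preincubation at room temperature. Fluorescence change, last versus first of five reads.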
PNC inhibitor = blocks assembly of the perinucleolar compartment. 140,000 tested, 3.1% active. activity change (PNC), negative = inhibition, % at 10 µM. AID 2417. PC3M PTB-GFP, PNC prevalence imaging, 16 h; active compounds read low;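 active means readout at or below -70, meaning at least 70% loss of cells showing the perinucleolar compartment, a nuclear body marking cancer cells; inconclusive means readout between -30 and a set limit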
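Compounds are pinned in duplicate onto adhered PC3M cells stably expressing GFP-tagged PTB and incubated 16 h at 37 C. Cells are then fixed, nuclei stained with Hoechst, and PNC-positive cells counted.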
Numbers stand for hits; - = inactive; ? = inconclusive; . = not tested or not shown; ! = not active in a repeat; [ ] = another dose, or the depositor's remark. The list is not random: actives were taken first. Their share in the collection is about 11%. Unless noted, the call rests on the fitted dose curve; in most records, active means well fitted curve in the direction sought with a large enough effect; inconclusive means small, poorly fitted or top-dose-only effect, or another doubt; inactive means no such curve, though single readings can be large; an effect the other way counts as inactive or inconclusive.

SMILES | HttQ103 aggreg | ALDH1A1 inh | GoLoco inh red | HTT ATP protect | HPGD block | PNC inhibitor
CN1C(=S)N(c2ccccc2)C(=O)/C1=C/c1cccs1 | - | - | - | -[10 µM] | - | -
CCCCN(CC)Cc1ccc(CNC(=S)Nc2cccc(F)c2)o1 | - | 14µM | - | - | . | .
COC(=O)/C=c1/sc2nc3ccccc3n2c1=O | - | 10µM | - | - | 7.94µM | -
O=S(=O)(NC1CCc2ccccc21)c1ccc(S(=O)(=O)N2CCCC2)cc1 (configuration not stated) | - | 14µM | - | -[10 µM] | - | -
O=C(N[C@@H](c1ccccc1)[C@@H]1C[C@H]1C(=O)NCc1ccccc1)OCc1ccccc1 | . | ? | - | - | - | .
Cn1c(SCC(=O)N2CCN(c3ccccc3)CC2)nnc1-c1ccccc1 | - | 7.9µM | - | - | - | -
COc1cccc2c(SCC(=O)N/N=C/c3ccc(O)cc3O)cc(C)nc12 | - | 28µM | - | - | . | .
Cc1cc(C)c(NC(=S)NC(CO)(CO)CO)c(C)c1 | -[9.22 µM] | . | - | -[10 µM] | . | .
C#CCOC(=O)Nc1ccc(=O)n(Cc2c(Cl)cccc2Cl)c1 | - | ? | - | - | ? | -
COc1ccc(S(=O)(=O)N2CCC(C(=O)Nc3ccccc3C)CC2)c2cccnc12 | -[9.22 µM] | 22µM | - | - | - | -
Cc1ccc(S(=O)(=O)NCC(=O)NCC(=O)OCC(=O)N2CC(=O)Nc3ccccc32)cc1C | - | ? | - | - | . | .
Cc1cc(C)nc(SCC(=O)c2cc3ccccc3oc2=O)n1 | - | 14.1µM | - | - | 17.8µM | -
COc1ccccc1CN1CC2(CCN(C(=O)c3cc(C(F)(F)F)cc(C(F)(F)F)c3)CC2)C1 | . | - | - | - | - | .
CC(=O)Nc1ccc(SCC(=O)c2cc(C)n(C)c2C)cc1 | - | - | - | - | - | -
Cc1cccc(NC(=O)Cn2c(O)c(N=NC(=O)c3ccncc3)c3ccccc32)c1 | ? | 13µM | - | . | . | .
COc1ccc2[nH]c(=O)c(CNc3ccc(C)cc3C)cc2c1 | -[9.22 µM] | . | - | -[10 µM] | . | .
COc1ccc(Nc2nc(N)nc(CSc3nnc(N)s3)n2)cc1 | - | - | - | -[10 µM] | - | -96
COc1cccc(/C=N/n2c(-c3cccs3)n[nH]c2=S)c1 | - | ? | - | - | 2.2µM | -
C=CCC(C)(O)c1ccsc1 (configuration not stated) | . | - | - | - | - | .
CC(O)CCC(=O)NNC(=S)Nc1ccccc1 (configuration not stated) | -[9.22 µM] | - | - | -[10 µM] | . | .
O=C(CN1CCOCC1)OCCCc1ccccc1 | - | - | - | -[0.074 µM] | - | -
COc1ccc(C(=O)Nc2cc(OC)ccc2OC)cc1 | - | - | - | - | - | -
CN1CCC(=NNC(=O)c2cn(-c3ccccc3)nc2-c2ccccc2)CC1 | - | 1.3µM | - | -[10 µM] | - | ?
CCCN(C/C=C/I)C1CCc2cccc(O)c2C1 (configuration not stated) | . | - | - | - | . | .
O=C(Nc1ccncc1)c1ccc(-c2ccccc2)cc1 | - | - | - | - | . | .
SMILES | HttQ103 aggreg | ALDH1A1 inh | GoLoco inh red | HTT ATP protect | HPGD block | PNC inhibitor
CCCn1c(-c2ccc(F)cc2)nc2c(NC(C)CCCN(CC)CC)nc(C)nc21 (configuration not stated) | . | ? | - | - | ? | .
O=C(CSc1nc2ccccc2o1)N1CCCC1 | - | - | - | - | 25µM | -
COc1ccc(-n2c(=O)cc(N3CCN(c4ccccc4F)CC3)[nH]c2=O)cc1 | - | 4µM | - | - | - | ?
O=C(CNc1ccc(Br)cc1)c1ccccc1 | - | 20µM | - | - | - | -
Cc1cc(C(=O)COc2ccccc2[N+](=O)[O-])c(C)n1C1CC1 | - | 31.6µM | - | - | . | .
COc1ccc(NC(=O)CSc2ccccc2)cc1S(=O)(=O)N1CCCCC1 | - | - | - | -[10 µM] | - | -81
CCOc1ccc(-n2cccc2C=O)cc1 | - | ? | - | -[10 µM] | - | -
COc1cccc(Cn2c(=O)c(-c3cccs3)nc3cncnc32)c1 | . | - | - | - | . | .
Cc1ccc(S(=O)(=O)NCC(=O)N/N=C/c2ccc(Cl)cc2Cl)cc1 | - | 7.1µM | - | -[10 µM] | - | -
CCCCn1c(=O)c(-c2ccccc2)c(O)c2ccccc21 | - | ? | - | - | - | -
CSc1nc2sc3c(c2c2nncn12)CCC3 | - | 7.94µM | - | -[10 µM] | - | -
CCOc1ccc(-n2c(Cc3cc(=O)[nH]c(=O)[nH]3)nnc2SCC(N)=O)cc1 | -[9.22 µM] | - | - | - | - | -83.5
Cc1cc(NC(=O)CSc2nc3ccccc3c(=O)n2Cc2ccccc2)no1 | - | - | - | - | - | ?
O=c1[nH]cnc2c1ncn2C1OC(CO)C(O)C1O (configuration not stated) | - | - | - | 8.91µM! | - | .
O=C(c1ccc(Cn2c(=S)[nH]c3ccc(Br)cc3c2=O)cc1)N1CCN(C2CCCCC2)CC1 | ? | - | - | - | . | .
O=C(NCc1cccnc1)C1c2ccccc2C(=O)N1C1CCCC1 (configuration not stated) | - | - | - | -[10 µM] | - | -108.4
Cc1ccc(S(=O)(=O)N[C@H]2COC(=O)[C@H](C)COC(=O)[C@H](C)NC(=O)C/C=C\[C@H]2C)cc1 | . | -[13.5 µM] | . | -[10 µM] | . | .
CSC1=C(C#N)C(c2cccc(Br)c2)CC(=O)N1 (configuration not stated) | - | - | - | -[10 µM] | - | -
CCNc1ncc2nc(-c3ccccc3)c(=O)n(C)c2n1 | . | ? | - | - | . | .
O=C(Nc1nnc(-c2ccncc2)o1)c1ccc(Br)s1 | 11µM | - | - | - | . | .
CCOCCCNC(=O)CCSc1ccc(C)cc1 | - | - | - | -[10 µM] | - | -
CC(C)CC(=O)N1CCN(Cc2cccc(F)c2)CC1 | - | - | - | - | - | -
O=[N+]([O-])c1ccc(N2CCCCCC2)c(S(=O)(=O)N2CCCCC2)c1 | - | 25µM | - | - | - | -
CCOC(=O)c1c(C)[nH]c(C(=O)NCc2ccco2)c1C | - | - | - | - | . | .
CC(=O)Nc1cccc(NC(=O)CSc2ncc(-c3ccc(Cl)cc3)n2Cc2ccco2)c1 | - | - | - | -[10 µM] | - | -
CCCn1nnc(NC(=O)/C=C/c2ccc(C(C)C)cc2)n1 | -[9.22 µM] | 14µM | - | -[10 µM] | . | .
